# Reference: PubChem BioAssay (Tox21)
# Inconclusive results are not listed. Entries that show only a call come without a potency. A number with no mark means an inactive call. The source made the active and inactive calls. Unless noted, calls come from the whole dose curve; as a rule, active = well fitted curve in the direction sought with a large enough effect in the repeat runs; inconclusive = weak or mixed curves; inactive = no such curve, though single readings can be large; an effect the other way counts as inactive or inconclusive.
# Key:
# [1] = target: Bile acid receptor (Homo sapiens) (UniProt Q96RI1); test: qHTS assay to identify small molecule antagonists of the farnesoid-X-receptor (FXR) signaling pathway (AID 743217; active = well fitted inhibition curve with a large enough effect in the signal ratio in the repeat runs, not every such curve was filed as active; the % refers to the signal ratio)
# Chain of Bile acid receptor (Homo sapiens) (Q96RI1 whole entry, looked up): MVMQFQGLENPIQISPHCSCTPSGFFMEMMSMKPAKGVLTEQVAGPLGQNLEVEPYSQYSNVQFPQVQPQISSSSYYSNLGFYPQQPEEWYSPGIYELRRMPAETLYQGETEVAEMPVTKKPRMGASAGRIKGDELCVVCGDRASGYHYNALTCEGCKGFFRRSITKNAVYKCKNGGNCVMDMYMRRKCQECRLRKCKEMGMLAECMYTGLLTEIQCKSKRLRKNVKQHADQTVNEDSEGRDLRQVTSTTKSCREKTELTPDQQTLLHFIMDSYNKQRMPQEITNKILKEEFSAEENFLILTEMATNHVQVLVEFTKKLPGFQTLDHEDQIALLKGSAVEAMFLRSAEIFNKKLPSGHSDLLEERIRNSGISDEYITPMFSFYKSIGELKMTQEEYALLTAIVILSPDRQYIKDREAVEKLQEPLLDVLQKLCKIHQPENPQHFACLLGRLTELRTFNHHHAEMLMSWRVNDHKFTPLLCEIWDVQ
# Summary of the method: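 Beta-lactamase reporter under UAS control in HEK 293T cells; compound exposure 16 h at 37 °C in the presence of chenodeoxycholic acid (50 uM final); signal from B/G FRET substrate after 2 h at room temperature.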
# [2] = qHTS assay to identify small molecule agonists of the farnesoid-X-receptor (FXR) signaling pathway - cell viability counter screen (AID 743218); note: nearly all actives have a fitted effect of over 45% in size; note: potency is the fitted concentration of half-maximal effect
# Summary of the method: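 In GeneBLAzer FXR-UAS-bla HEK 293T cells, compounds act for 16 h at 37 C. Cell viability is then scored in the reporter wells by CellTiter-Glo, 30 min at RT, luminescence.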
# [3] = qHTS assay to identify small molecule antagonists of the farnesoid-X-receptor (FXR) signaling pathway - cell viability counter screen (AID 743221; active = well fitted cell-killing curve with a large enough effect in the repeat runs, not every such curve was filed as active; note: nearly all actives have a fitted effect of over 50% in size; note: potency is the fitted concentration of half-maximal effect)
# Summary of the method: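 Quantitative HTS of the Tox21 10K library run in parallel with the beta-lactamase reporter read. HEK 293T cells carrying a UAS-driven bla reporter got compound and 50 uM CDCA (final) for 16 h; ATP-based luminescence followed.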
# [4] = qHTS assay to identify small molecule antagonists of the vitamin D receptor (VDR) signaling pathway - cell viability counter screen (AID 743225); note: nearly all actives have a fitted effect of over 50% in size; note: potency is the fitted concentration of half-maximal effect
# Summary of the method: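 Cells (VDR-UAS-bla HEK 293T) are plated, rested 4 h at 37C, dosed with compound and 3 nM final 1-alpha,25-dihydroxy vitamin D3, and incubated 16 h. Viability is taken from CellTiter-Glo luminescence in the reporter wells.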
# [5] = qHTS assay to identify small molecule antagonists of the retinoid-related orphan receptor gamma (ROR-gamma) signaling pathway - cell viability counter screen (AID 1159520); note: nearly all actives have a fitted effect of over 50% in size; note: potency is the fitted concentration of half-maximal effect
# Summary of the method: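 Tet-on ROR gamma CHO cells were given compounds for 2 hr, then doxycycline hyclate at 1 uM final, and incubated 16 hr at 37 C. Viability was measured as ATP content by CellTiter-Glo luminescence.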
# [6] = qHTS assay to identify small molecule agonists of the AP-1 signaling pathway - cell viability counter screen (AID 1159525; calls by dose curve; note: nearly all actives have a fitted effect of over 55% in size; note: potency is the fitted concentration of half-maximal effect)
# Summary of the method: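 AP-1-bla ME-180 cells in Opti-MEM with 0.5% dialyzed FBS, compound exposure 5 h at 37 C in 15-point titration. Viability read in the same wells as ATP content by CellTiter-Glo luminescence, normalised to tetra-n-octylammonium bromide and DMSO controls.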
# [7] = qHTS assay to identify small molecule agonists of the AP-1 signaling pathway (AID 1159526; calls by dose curve; note: potency is the fitted concentration of half-maximal effect)
# [8] = target: Retinoic acid receptor RXR-alpha (Homo sapiens) (UniProt P19793); test: qHTS assay to identify small molecule agonists of the RXR signaling pathway (AID 1159527; calls by dose curve; note: nearly all actives have a fitted effect of over 35% in size)
# Chain of Retinoic acid receptor RXR-alpha (Homo sapiens) (P19793 whole entry, looked up): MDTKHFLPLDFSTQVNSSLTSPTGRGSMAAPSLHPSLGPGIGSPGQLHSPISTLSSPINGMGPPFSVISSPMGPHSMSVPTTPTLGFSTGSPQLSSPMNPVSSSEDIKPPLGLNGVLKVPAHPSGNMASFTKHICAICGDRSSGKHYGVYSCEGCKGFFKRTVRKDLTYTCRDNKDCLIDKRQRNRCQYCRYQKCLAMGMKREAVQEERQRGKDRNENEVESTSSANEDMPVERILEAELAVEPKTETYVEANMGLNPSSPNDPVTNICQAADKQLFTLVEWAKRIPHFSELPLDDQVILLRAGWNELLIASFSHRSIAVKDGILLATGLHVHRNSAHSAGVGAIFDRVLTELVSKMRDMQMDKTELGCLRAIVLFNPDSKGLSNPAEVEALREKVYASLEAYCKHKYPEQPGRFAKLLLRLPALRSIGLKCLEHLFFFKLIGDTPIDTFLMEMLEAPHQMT
# Summary of the method: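 qHTS of the Tox21 10K library in GeneBLAzer RXR-alpha HEK 293T cells carrying a beta-lactamase reporter […]; 16 hr treatment, 9-cis retinoic acid as agonist control, FRET read-out.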
# [9] = qHTS assay to identify small molecule agonists of the RXR signaling pathway - cell viability counter screen (AID 1159529); note: nearly all actives have a fitted effect of over 50% in size; note: potency is the fitted concentration of half-maximal effect; for activity change, negative = cytotoxicity: series mostly up to about 77 µM
# Summary of the method: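 Cell viability is measured by CellTiter-Glo luminescence, 30 min at room temperature, in wells already read for beta-lactamase. Engineered HEK 293T cells (RXR-alpha-UAS-bla) are dosed 16 hr at 37 C. Tetraoctyl ammonium bromide serves as positive control.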
# [10] = qHTS assay to identify small molecule antagonists of the retinoid acid receptor (RAR) signaling pathway - cell viability counter screen (AID 1159551); note: nearly all actives have a fitted effect of over 35% in size; note: potency is the fitted concentration of half-maximal effect
# Summary of the method: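 Following overnight attachment, C3RL4 reporter cells received DMSO-dissolved compounds and then retinol (1 uM final). Six hours later at 37 C, ATP content was measured by CellTiter-Glo luminescence.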
# [11] = qHTS assay to identify small molecule agonists of the peroxisome proliferator-activated receptor delta (PPARd) signaling pathway - cell viability counter screen (AID 743211); note: potency is the fitted concentration of half-maximal effect; nearly all actives have a fitted effect of over 55% in size
# Summary of the method: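 Viability of GeneBLAzer PPARd UAS-bla HEK293H cells was assessed after 17 h compound incubation at 37C, using CellTiter-Glo reagent added after the reporter read and luminescence recorded 30 min later.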
# [12] = qHTS assay to identify small molecule antagonists of the peroxisome proliferator-activated receptor delta (PPARd) signaling pathway - cell viability counter screen (AID 743213); note: nearly all actives have a fitted effect of over 50% in size; note: potency is the fitted concentration of half-maximal effect
# Summary of the method: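 PPARd-bla HEK293H cells were treated with compounds plus agonist L165041 (300 nM final) for 17 h at 37 C. Viability was then read in the same wells by CellTiter-Glo luminescence after 30 min at room temperature.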
# [13] = target: Peroxisome proliferator-activated receptor delta (Homo sapiens) (UniProt Q03181); test: qHTS assay to identify small molecule antagonists of the peroxisome proliferator-activated receptor delta (PPARd) signaling pathway (AID 743215; active = well fitted inhibition curve with a large enough effect in the signal ratio in the repeat runs, not every such curve was filed as active; the % refers to the signal ratio;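 note: cells stimulated with agonist L165041 at 300 nM final during compound exposure; series mostly up to about 62 µM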)
# Chain of Peroxisome proliferator-activated receptor delta (Homo sapiens) (Q03181 whole entry, looked up): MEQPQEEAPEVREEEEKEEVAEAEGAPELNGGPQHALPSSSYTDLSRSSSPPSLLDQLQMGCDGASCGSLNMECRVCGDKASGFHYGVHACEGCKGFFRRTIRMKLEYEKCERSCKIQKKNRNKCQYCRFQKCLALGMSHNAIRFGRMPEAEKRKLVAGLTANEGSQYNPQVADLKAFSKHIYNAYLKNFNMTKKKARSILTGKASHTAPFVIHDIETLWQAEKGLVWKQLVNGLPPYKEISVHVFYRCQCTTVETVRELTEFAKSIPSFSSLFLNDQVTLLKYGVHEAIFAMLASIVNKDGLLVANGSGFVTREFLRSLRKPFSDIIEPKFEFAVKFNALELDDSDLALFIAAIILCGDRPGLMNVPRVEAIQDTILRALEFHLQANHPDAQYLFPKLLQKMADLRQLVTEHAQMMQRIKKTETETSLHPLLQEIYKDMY
# Summary of the method: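 Antagonist-mode beta-lactamase reporter screen: HEK293H cells with UAS-bla under PPARd control, stimulated by 300 nM L165041 (final) alongside test compound for 17 h at 37 C, then FRET fluorescence after 2 h substrate incubation.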
# [14] = target: Bile acid receptor (Homo sapiens) (UniProt Q96RI1); test: qHTS assay to identify small molecule agonists of the farnesoid-X-receptor (FXR) signaling pathway (AID 743220; active = well fitted activation curve with a large enough effect in the signal ratio in the repeat runs, not every such curve was filed as active; the % refers to the signal ratio)
# Summary of the method: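 Beta-lactamase reporter under UAS control in GeneBLAzer FXR HEK 293T cells (5000/well) measured with LiveBLAzer FRET substrate after 2 h at room temperature. Compound exposure lasted 16 h at 37C.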
# [15] = qHTS assay to identify small molecule agonists of the vitamin D receptor (VDR) signaling pathway - cell viability counter screen (AID 743224); note: nearly all actives have a fitted effect of over 50% in size; note: potency is the fitted concentration of half-maximal effect; for activity change, negative = cytotoxicity: series mostly up to about 63 µM
# Summary of the method: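 VDR-bla cell line, quantitative HTS format; 16 h compound incubation (37C, 5% CO2); ATP-based CellTiter-Glo luminescence measured in the reporter assay wells.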
# [16] = qHTS assay to identify small molecule antagonists of the retinoic acid receptor (RAR) signaling pathway (AID 1159552; note: nearly all actives have a fitted effect of over 50% in size; note: potency is the fitted concentration of half-maximal effect)
# Summary of the method: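 Quantitative HTS in C3RL4 RARE-luciferase reporter cells. Compounds were added with 1 uM (final) retinol; luminescence was read after 6 hr.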
# [17] = target: Peroxisome proliferator-activated receptor delta (Homo sapiens) (UniProt Q03181); test: qHTS assay to identify small molecule agonists of the peroxisome proliferator-activated receptor delta (PPARd) signaling pathway (AID 743212; calls by dose curve)
# Summary of the method: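 GeneBLAzer UAS-bla HEK293H cells carrying a PPARδ construct were exposed to compounds at 37 °C. Beta-lactamase activity was read by FRET fluorescence after 2 h at room temperature with LiveBLAzer B/G substrate.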
# [18] = target: Vitamin D3 receptor (Homo sapiens) (UniProt P11473); test: qHTS assay to identify small molecule agonists of the vitamin D receptor (VDR) signaling pathway (AID 743222; calls by dose curve)
# Chain of Vitamin D3 receptor (Homo sapiens) (P11473 whole entry, looked up): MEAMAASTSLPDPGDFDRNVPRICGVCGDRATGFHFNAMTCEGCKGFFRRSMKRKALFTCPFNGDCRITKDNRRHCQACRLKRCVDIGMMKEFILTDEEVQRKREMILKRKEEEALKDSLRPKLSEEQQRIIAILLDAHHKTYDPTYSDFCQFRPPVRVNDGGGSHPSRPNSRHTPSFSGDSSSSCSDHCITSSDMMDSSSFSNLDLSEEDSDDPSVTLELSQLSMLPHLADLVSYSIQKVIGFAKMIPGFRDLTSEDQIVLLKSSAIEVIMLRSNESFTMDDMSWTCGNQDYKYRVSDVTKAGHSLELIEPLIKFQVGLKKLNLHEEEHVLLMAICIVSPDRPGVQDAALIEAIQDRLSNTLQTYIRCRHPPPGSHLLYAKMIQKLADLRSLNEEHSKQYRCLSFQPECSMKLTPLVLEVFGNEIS
# Summary of the method: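 Agonist activity measured in VDR-bla reporter cells. Exposure 16 h, 37C, 5% CO2; detection by B/G FRET substrate, 2 h RT.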
smiles,measurement,setting,value
CC(C)c1ccc2sc3ccccc3c(=O)c2c1,Potency,[1],inactive
same,Potency,[2],inactive
same,Potency,[3],inactive
same,Potency,[4],inactive
same,Potency,[5],inactive
same,Potency,[6],inactive
same,Potency,[7],inactive
C=C(C)CCO,Potency,[5],inactive
same,Potency,[6],inactive
same,Potency,[8],inactive
same,Potency,[9],inactive
same,Potency,[10],inactive
Clc1nc(C(Cl)(Cl)Cl)c(Cl)c(Cl)c1Cl,Potency,[11],34.7 µM (active)
same,Potency,[12],inactive
same,Potency,[13],inactive
same,Potency,[2],inactive
same,outcome,[14],inactive
same,Potency,[15],49 µM (active)
same,Potency,[4],inactive
same,Potency,[5],30.6 µM (active)
same,Potency,[6],inactive
same,Potency,[9],43.6 µM (active)
CCN(CC)c1ccc(C=O)c(O)c1,Potency,[5],inactive
same,Potency,[6],inactive
same,Potency,[7],inactive
same,Potency,[8],inactive
same,Potency,[10],inactive
same,Potency,[16],inactive
CN1CCN(CCCN2c3ccccc3Sc3ccc(Cl)cc32)CC1,Potency,[11],26.6 µM (active)
same,outcome,[17],inactive
same,Potency,[12],26.6 µM (active)
same,Potency,[2],26.6 µM (active)
same,Potency,[3],23.7 µM (active)
same,outcome,[18],inactive
same,Potency,[5],inactive
same,Potency,[6],inactive
same,Potency,[9],9.52 µM (active)
same,Potency,[10],inactive
same,Potency,[16],26.6 µM (active)
Cc1ccc(Cl)c(N)c1Cl,outcome,[17],inactive
same,Potency,[3],inactive
same,Potency,[15],38.9 µM (active)
same,Potency,[4],inactive
same,Potency,[5],inactive
same,Potency,[6],inactive
same,Potency,[9],49 µM (active)
CCOC(=O)[C@H](O)[C@@H](O)C(=O)OCC,Potency,[5],inactive
same,Potency,[6],inactive
same,Potency,[7],inactive
same,Potency,[8],inactive
same,Potency,[9],inactive
same,Potency,[16],inactive
CC1(C)[C@H]2CC[C@]1(C)C(=O)C2,Potency,[5],inactive
same,Potency,[6],inactive
same,Potency,[7],19.5 µM (active)
same,Potency,[9],inactive
same,Potency,[10],inactive
same,Potency,[16],inactive
CC(C)(c1ccc(Oc2ccc(N)cc2)cc1)c1ccc(Oc2ccc(N)cc2)cc1,Potency,[5],61.1 µM (active)
same,Potency,[6],inactive
same,Potency,[9],inactive
same,Potency,[10],inactive
same,Potency,[16],inactive
CCN(CC)c1ccc(N=Nc2ccccc2)cc1,Potency,[5],inactive
same,Potency,[6],inactive
same,Potency,[9],19.5 µM (active)
same,Potency,[16],inactive
O=C1C=CC(=O)N1c1cccc(N2C(=O)C=CC2=O)c1,Potency,[5],12.2 µM (active)
same,Potency,[6],13.8 µM (active)
same,Potency,[9],11 µM (active)
same,Potency,[10],21.7 µM (active)
same,Potency,[16],10.9 µM (active)
Cc1ccc2nc(-c3ccc(N)cc3)sc2c1S(=O)(=O)O,Potency,[3],inactive
same,Potency,[15],inactive
same,Potency,[4],inactive
same,Potency,[5],inactive
same,Potency,[6],inactive
same,Potency,[7],21.5 µM (active)
same,Potency,[9],inactive
same,Potency,[10],inactive
same,Potency,[16],inactive
COc1cc(C(C)C)ccc1C,"activity, negative = cytotoxicity",[5],-0.985% [at 19 µM]
same,"viability change, negative = cytotoxic",[6],8.58% [at 15.8 µM]
same,activation,[8],-1.52% [at 15.8 µM]
same,"activity change, negative = cytotoxicity",[9],10.4% [at 15.8 µM]
same,"activity, negative = inhibition",[16],191% [at 19 µM]
CN1CCN(CCCN2c3ccccc3Sc3ccc(C(F)(F)F)cc32)CC1,Potency,[11],18.8 µM (active)
same,Potency,[12],26.6 µM (active)
same,Potency,[2],26.6 µM (active)
same,outcome,[14],inactive
same,Potency,[3],26.6 µM (active)
same,Potency,[4],23.9 µM (active)
same,Potency,[5],inactive
same,Potency,[6],inactive
same,Potency,[9],21.3 µM (active)
same,Potency,[10],inactive
same,Potency,[16],23.7 µM (active)
Cc1ccc(N=Nc2c(O)ccc3ccccc23)c(C)c1,Potency,[5],inactive
same,Potency,[6],inactive
same,Potency,[7],inactive
same,Potency,[9],inactive
same,Potency,[10],inactive
same,Potency,[16],inactive
C=C(C)C1CCC(C)CC1O (stereo not drawn),Potency,[5],inactive
same,Potency,[6],inactive
same,Potency,[7],inactive
same,Potency,[8],inactive
same,Potency,[10],inactive
